Several values for one entry are separate records, joined by “and”; a condition that tells them apart may be missing. Equal values may be shown once. In all, about 5,500 compounds went through this assay and about 2,000 (36%) were called active. Not shown: some 18% with an inconclusive outcome. No stated cut-off is given here; in the data, active means normalized growth mostly below about 0.91 (no sharp cut-off); inconclusive means no clear call, values can overlap the other calls; inactive means mostly above about 0.92. Some of the results follow.
Assay: chemical genetic growth profiling, strain panel (AID 1159580);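 further: tested at 20 µM; growth read once vehicle control cultures reached saturation at 30 °C; 1 = growth at the plate median or of vehicle wells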
Conditions: S. cerevisiae deletion strains, growth OD

Measured: normalized growth

C=C1C2CC[C@@]3(C)[C@H](c4ccoc4)OC(=O)C[C@]13O[C@H]1CC(O)C(C)(C)C(CC(=O)OC)[C@@]21C (stereo not given in full)
inactive: locus YAL021C, strain ccr4, stronger effect = lower value 0.962 | locus YAL026C, strain drs2, stronger effect = lower value 0.934 | locus YAL030W, strain snc1, stronger effect = lower value 0.949 | locus YBL061C, strain skt5, stronger effect = lower value 0.984 | locus YBR009C, strain hhf1, stronger effect = lower value 0.972 | locus YBR021W, strain FUR4, stronger effect = lower value 0.991 | locus YBR023C, strain chs3, stronger effect = lower value 0.981 | locus YBR171W, strain sec66, stronger effect = lower value 0.98 | locus YBR229C, strain ROT2, stronger effect = lower value 0.995 | locus YBR231C, strain swc5, stronger effect = lower value 0.974 | locus YBR279W, strain paf1, stronger effect = lower value 0.978 | locus YCL011C, strain gbp2, stronger effect = lower value 0.984 | locus YCL016C, strain dcc1, stronger effect = lower value 0.983 | locus YCL029C, strain bik1, stronger effect = lower value 1.01 | locus YCL061C, strain MRC1, stronger effect = lower value 0.989 | locus YCL069W, strain vba3, stronger effect = lower value 0.979 | locus YCR088W, strain abp1, stronger effect = lower value 0.977 | locus YDL005C, strain med2, stronger effect = lower value 0.952 | locus YDL035C, strain GPR1, stronger effect = lower value 0.999 | locus YDL040C, strain nat1, stronger effect = lower value 0.982 | locus YDL074C, strain BRE1, stronger effect = lower value 0.999 | locus YDL101C, strain DUN1, stronger effect = lower value 0.999 | locus YDL185W, strain tfp1, stronger effect = lower value 1.02 | locus YDL192W, strain arf1, stronger effect = lower value 1.01 | locus YDR001C, strain nth1, stronger effect = lower value 0.962 | locus YDR069C, strain doa4, stronger effect = lower value 0.957 | locus YDR101C, strain arx1, stronger effect = lower value 1.01 | locus YDR137W, strain rgp1, stronger effect = lower value 0.938 | locus YDR150W, strain NUM1, stronger effect = lower value 0.98 | locus YDR159W, strain sac3, stronger effect = lower value 0.936 | locus YDR162C, strain NBP2, stronger effect = lower value 1.01 | locus YDR195W, strain ref2 0.937 | locus YDR297W, strain sur2, stronger effect = lower value 0.965 | locus YDR318W, strain mcm21, stronger effect = lower value 1.02 | locus YDR334W, strain swr1, stronger effect = lower value 0.966 | locus YDR335W, strain msn5, stronger effect = lower value 0.967 | locus YDR388W, stronger effect = lower value 1 | locus YDR392W, strain spt3, stronger effect = lower value 0.97 | locus YDR502C, strain sam2, stronger effect = lower value 1 | locus YEL003W, strain gim4, stronger effect = lower value 0.975 | locus YEL037C, strain rad23, stronger effect = lower value 0.976 | locus YEL061C, strain CIN8 (second series), stronger effect = lower value 0.966 | locus YEL061C, strain CIN8, stronger effect = lower value 1.05 | locus YER015W, strain faa2, stronger effect = lower value 0.985 | locus YER016W, strain bim1, stronger effect = lower value 0.967 | locus YER110C, stronger effect = lower value 1.02 | locus YER111C, strain swi4, stronger effect = lower value 0.988 | locus YER155C, strain BEM2 (second series), stronger effect = lower value 0.955 | locus YER155C, strain BEM2, stronger effect = lower value 1 | locus YER167W, strain BCK2, stronger effect = lower value 1 | locus YFR010W, strain ubp6, stronger effect = lower value 0.965 | locus YGL078C, strain dbp3, stronger effect = lower value 1.02 | locus YGL086W, strain mad1, stronger effect = lower value 1.02 | locus YGL167C, strain pmr1, stronger effect = lower value 0.963 | locus YGL173C, strain kem1, stronger effect = lower value 0.961 | locus YGL227W, strain vid30, stronger effect = lower value 0.986 | locus YGL240W, strain doc1, stronger effect = lower value 0.97 | locus YGL248W, strain PDE1, stronger effect = lower value 1.01 | locus YGL253W, strain hxk2, stronger effect = lower value 0.972 | locus YGR135W, strain pre9, stronger effect = lower value 1.01 | locus YGR252W, strain gcn5, stronger effect = lower value 1.02 | locus YHR013C, strain ard1, stronger effect = lower value 0.939 | locus YHR027C, strain rpn1, stronger effect = lower value 0.967 | locus YHR030C, strain SLT2, stronger effect = lower value 1.01 and 0.963 | locus YHR079C, strain IRE1 (second series), stronger effect = lower value 1.01 | locus YHR079C, strain IRE1, stronger effect = lower value 0.973 | locus YHR094C, strain hxt1, stronger effect = lower value 1.01 | locus YHR129C, strain ARP1, stronger effect = lower value 1 | locus YHR142W, strain chs7, stronger effect = lower value 0.986 | locus YHR200W, strain rpn10, stronger effect = lower value 0.993 | locus YIL066C, strain RNR3, stronger effect = lower value 0.997 | locus YIL073C, strain SPO22, stronger effect = lower value 1.06 | locus YIL125W, strain kgd1, stronger effect = lower value 1.01 | locus YIR030C, strain dcg1, stronger effect = lower value 1.01 | locus YJL092W, strain hpr5, stronger effect = lower value 0.975 | locus YJL095W, strain BCK1 (second series), stronger effect = lower value 0.956 | locus YJL095W, strain BCK1, stronger effect = lower value 1.01 and 0.974 | locus YJL115W, strain asf1, stronger effect = lower value 0.937 | locus YJL129C, strain trk1, stronger effect = lower value 0.963 | locus YJL134W, strain LCB3, stronger effect = lower value 1.01 | locus YJL154C, strain vps35, stronger effect = lower value 0.973 | locus YJL164C, strain tpk1, stronger effect = lower value 0.972 | locus YJL166W, strain qcr8, stronger effect = lower value 0.97 | locus YJL168C, strain set2, stronger effect = lower value 1.01 | locus YJL187C, strain SWE1 (second series), stronger effect = lower value 1

Reference: PubChem BioAssay AID1159580 (chemical genetic matrix, 2015)
